# Laboratory results: PubChem BioAssay AID2391 (Southern Research Specialized Biocontainment Screening …, 2010)
# Screen size: about 310,000 compounds; about 410 (0.13%) were called active. About 2% were inconclusive and are not listed. How the calls were made is not given here. Not all results are given here. Measured potencies and affinities stand elsewhere.
# Assay: RSV antiviral activity via CPE protection, HEp-2 cells, primary 10 µM value included (AID 2391)
# Settings: RSV-induced CPE inhibition, at 10 µM, hits give high values
row,SMILES,CPE inhibition
1,CCOC(=O)c1c(CC(C)C)csc1NC(=O)COC(=O)c1cc(OC)c(OC)cc1[N+](=O)[O-],3.28% (inactive)
2,C[C@@H]1NS(=O)(=O)[C@H]2C[C@@H]3C=C[C@]2(O3)[C@H]1OC(=O)Nc1ccc(C(F)(F)F)cc1[N+](=O)[O-],0.31% (inactive)
3,Cc1cc(C(=O)O[C@H]2[C@H](Cc3ccccc3)NS(=O)(=O)[C@H]3C[C@@H]4C=C[C@]23O4)ccc1[N+](=O)[O-],1.3% (inactive)
4,CCN(Cc1ccccc1)C(=O)Cc1c[nH]c2ccccc12,4.41% (inactive)
5,O=[N+]([O-])c1ccc(-c2ccc(/C=N/O)o2)cc1,11.6% (inactive)
6,Cc1ccc(-c2ccc(/C=N/NC(=S)Nc3ccccc3)o2)cc1[N+](=O)[O-],17.4% (inactive)
7,CC(=O)Nc1ccc(NC(=O)CSc2ccc(-c3ccc4c(c3)OCO4)nn2)cc1,3.37% (inactive)
8,CCOC(=O)C1CCCN(c2c(Nc3ccc(C)c(C)c3)c(=O)c2=O)C1 (stereo unspecified),1% (inactive)
9,COc1cccc(OCCCN2CCN(S(=O)(=O)c3ccc(NC(C)=O)cc3)CC2)c1,3.71% (inactive)
10,CCc1c(C(=O)Nc2cc(C)cc(C)c2)[nH]c(C)c1C(C)=O,2.64% (inactive)
11,COc1ccc(C(CNC(=O)Cc2ccccc2)N2CCCCC2)cc1 (stereo unspecified),-0.35% (inactive)
12,COc1ccc(C(CNC(=O)COc2ccccc2)N2CCCCC2)cc1 (stereo unspecified),0.71% (inactive)
13,NC(=O)c1ccsc1NC(=O)COC(=O)c1nc(Cl)ccc1Cl,-1.24% (inactive)
14,c1ccc2[nH]c(CN3CCCCCC3)nc2c1,0.95% (inactive)
15,c1ccc(N2CCN(c3nc4ccccc4[nH]3)CC2)nc1,-2.6% (inactive)
16,COc1ccccc1N1CCN(Cc2nc3ccccc3[nH]2)CC1,1.74% (inactive)
17,Oc1ccc(N2CCN(Cc3nc4ccccc4[nH]3)CC2)cc1,13.2% (inactive)
18,COC(CNS(=O)(=O)c1cccc2nonc12)OC,3.28% (inactive)
19,CCN(CC(=O)Nc1c(F)cccc1F)C(=O)c1ccc(N2CCCCC2)c([N+](=O)[O-])c1,5.38% (inactive)
20,Cc1csc(NC(=O)c2ccc[nH]c2=O)n1,0.61% (inactive)
21,COc1ccc(OCCOC(=O)C(C)NS(=O)(=O)c2ccc(NC(C)=O)cc2)cc1 (stereo unspecified),0.13% (inactive)
22,CCOC(=O)N1CCN(CC(=O)Nc2nc3ccc(OC)cc3s2)CC1,10.2% (inactive)
23,O=c1c2ccccc2nc(SCc2ccc([N+](=O)[O-])cc2)n1CCCO,4.2% (inactive)
24,Cn1c(SCC#N)nc2ccccc2c1=O,2.04% (inactive)

row,SMILES,CPE inhibition
1,CCC(Sc1nc2ccccc2c2nc3ccccc3n12)C(=O)NCc1ccco1 (stereo unspecified),-0.18% (inactive)
2,CCn1c(SCC#N)nc2ccccc2c1=O,1.07% (inactive)
3,O=C(CSc1nc2ccccc2n1CC(=O)NCc1ccccc1)NCc1ccco1,-0.09% (inactive)
4,Cc1cccc(C(=O)O/N=C/c2c(N3CCOCC3)n(C)c3ccccc23)c1,-0.89% (inactive)
5,COC(=O)Cc1c(C)c2ccc(OC3CCCCC3=O)cc2oc1=O (stereo unspecified),6.9% (inactive)
6,CN(C)c1ccc(NC(=O)CSc2nc(C3CC3)nc3ccccc23)cc1,3.13% (inactive)
7,CCC(C)NC(=O)c1nc2c(nnn2Cc2ccccc2Cl)c(=O)[nH]1 (stereo unspecified),1.33% (inactive)
8,CC1C2C(C)N(C)C(=O)N(C)C2N(C)C(=O)N1C (stereo unspecified),2.07% (inactive)
9,CCCC(=O)Nc1nc2ccc(OCC)cc2s1,2.67% (inactive)
10,CCOc1ccc2nc(NS(=O)(=O)c3cccs3)sc2c1,1.43% (inactive)
11,CCOc1ccc2nc(NC(=O)C(NS(=O)(=O)c3cccs3)C(C)C)sc2c1 (stereo unspecified),19.6% (inactive)
12,CC1(C(=O)Nc2nc3ccccc3s2)CC1(Br)Br (stereo unspecified),9.49% (inactive)
13,C/C(=N/NS(C)(=O)=O)c1ccc2ccccc2c1,-0.76% (inactive)
14,CC(C)C(=O)Nc1cccc(-c2cnc3ccccc3n2)c1,-1.56% (inactive)
15,O=C(NNC(=O)C1CC1c1ccccc1)Nc1ccccc1 (stereo unspecified),1.51% (inactive)
16,Cc1cc(N2CCOCC2)n2cc(-c3ccccc3)nc2n1,1.5% (inactive)
17,Cc1cc(N2CCN(c3ccccc3Cl)CC2)n2cc(-c3ccccc3)nc2n1,5.23% (inactive)
18,CCCC(=O)N/C(N)=N/c1nc(C)c2ccccc2n1,0.78% (inactive)
19,N#CCCn1cc(CNC2CCC(O)CC2)c2ccccc21 (stereo unspecified),2.18% (inactive)
20,Cn1nc(SCC(=O)O)sc1=S,-0.46% (inactive)
21,Cc1ccc2cc(CN(Cc3ccco3)C(=S)NCC3CCCO3)c(=O)[nH]c2c1C (stereo unspecified),2% (inactive)
22,Cc1ccc2cc(CN(CC3CCCO3)C(=S)NCc3ccco3)c(=O)[nH]c2c1 (stereo unspecified),1.42% (inactive)
23,COc1ccc(C(=O)COC(=O)CCn2nnc(-c3cccs3)n2)cc1,1.36% (inactive)
24,NC(=O)C1CCN(c2ccc(C(F)(F)F)cc2[N+](=O)[O-])CC1,16.8% (inactive)

row,SMILES,CPE inhibition
1,O=[N+]([O-])c1cc(C(F)(F)F)ccc1N1CCCC(O)C1 (stereo unspecified),9.15% (inactive)
2,COCC1CCN(C(=O)C2CCC(=O)N(Cc3cccc(F)c3)C2)CC1 (stereo unspecified),2.17% (inactive)
3,c1csc(-c2nn3c(Cn4nnc5ccccc54)nnc3s2)c1,26.6% (inactive)
4,Clc1cccc(-c2nn3c(Cn4cnc5ccccc54)nnc3s2)c1,34% (inactive)
5,c1ccc2c(c1)ncn2Cc1nnc2sc(-c3ccncc3)nn12,-0.84% (inactive)
6,c1ccc(Cc2nn3c(Cn4cnc5ccccc54)nnc3s2)cc1,5.56% (inactive)
7,c1ccc2c(c1)nnn2Cc1nnc2sc(-c3ccncc3)nn12,1.65% (inactive)
8,c1cncc(-c2nn3c(Cn4cnc5ccccc54)nnc3s2)c1,15.6% (inactive)
9,Cc1ccc[n+](C(C)C(=O)Nc2ccc(C)c([N+](=O)[O-])c2)c1 (stereo unspecified),0.22% (inactive)
10,COc1cccc(NC(=O)CNc2cc(S(=O)(=O)N3CCOCC3)ccc2N2CCCC2)c1,-0.7% (inactive)
11,CC(C)(C)CC(=O)NC(=S)NCc1ccccc1,5.07% (inactive)
12,CC(C)(C)C(=O)NC(=S)NCCc1ccccc1,2.62% (inactive)
13,COc1ccc(/C(C)=N/OCC(=O)N=Nc2c(O)[nH]c3ccc(Br)cc23)cc1,4.9% (inactive)
14,O=C(Nc1ccc(F)cc1F)C1CC(=O)N(Cc2ccccc2)C1 (stereo unspecified),0.74% (inactive)
15,CCc1c(C)nc2ncnn2c1N1CCC(C(=O)NCc2cccs2)CC1,11% (inactive)
16,O=C(NC(=S)NNC(=O)c1ccccc1O)c1cccc([N+](=O)[O-])c1,16.2% (inactive)
17,C=CCN1CC(c2nc3ccccc3n2CCOc2ccccc2)CC1=O (stereo unspecified),0.6% (inactive)
18,CCn1c(C2CC(=O)N(Cc3ccccc3)C2)nc2ccccc21 (stereo unspecified),1.99% (inactive)
19,Cn1c(SCC(=O)NC2CCCC2)nnc1-c1ccncc1,0.88% (inactive)
20,COc1ccc(C(=O)Nc2cccc(C(=O)N3CCCCC3)c2)cc1,3.16% (inactive)
21,CCc1ccccc1Nc1nc(N)nc(COC(=O)c2c(C)noc2C)n1,3.24% (inactive)
22,Cc1ccccc1Nc1nc(N)nc(COC(=O)c2cccn2C)n1,4.72% (inactive)
23,Cc1nn(-c2ccccn2)c(C)c1Oc1ccccc1O,0.08% (inactive)
24,Cc1cc(C)nc(-n2nc(C)c(Oc3ccccc3O)c2C)n1,1.29% (inactive)

row,SMILES,CPE inhibition
1,CCC(=O)c1ccc(OCC(=O)N(C)CC(=O)Nc2cccc(F)c2)cc1,-0.9% (inactive)
2,CC(=O)Nc1ccc2c3c(cccc13)CC2,3.08% (inactive)
3,COc1ccc(NC(=O)[C@H](Cc2c[nH]c3ccccc23)NC(=O)[C@@H]2Cc3ccccc3CN2)cc1,1.35% (inactive)
4,Cc1cccc(NC(=O)[C@H](Cc2c[nH]c3ccccc23)NC(=O)[C@@H]2Cc3ccccc3CN2)c1,3.9% (inactive)
5,Cc1cc(N2CCOCC2)nc2ccc(NC(=O)CCC(=O)N3CCN(c4ccccc4F)CC3)cc12,13.8% (inactive)
6,CC(NC(=O)COc1ccc(Br)cc1)C(=O)O (stereo unspecified),0.8% (inactive)
7,O=C1N=C(N2CCOCC2)S/C1=C\c1ccc(OS(=O)(=O)c2ccccc2)cc1,0.11% (inactive)
8,CN1CCN(C2=NC(=O)/C(=C/c3ccccc3OS(=O)(=O)c3ccccc3)S2)CC1,1.12% (inactive)
9,CC(=O)N1c2ccccc2N(Cc2ccc(C)cc2C)C(=O)C1(C)C,5.65% (inactive)
10,Cc1cc(C)nc(NC(=O)c2c(F)c(F)c(F)c(C(=O)Nc3cc(C)cc(C)n3)c2F)c1,-2.23% (inactive)
11,CCn1cc(C(=O)NCc2ccncc2)c(=O)c2cc(F)c(N3CCN(C(=O)c4ccco4)CC3)cc21,4.28% (inactive)
12,CCn1cc(C(=O)NCc2ccco2)c(=O)c2cc(F)c(N3CCN(C(=O)c4ccco4)CC3)cc21,0.76% (inactive)
13,CCn1cc(C(=O)O)c(=O)c2cc(F)c(N3CCN(C(=S)NC(=O)c4ccccc4)CC3)cc21,-1.03% (inactive)
14,CCC(=O)N1CCN(c2cc3c(cc2F)c(=O)c(C(=O)O)cn3CC)CC1,0.7% (inactive)
15,COc1ccccc1C1CCCN1Cc1nc(-c2cc3c(cc2Cl)OCO3)oc1C (stereo unspecified),1.45% (inactive)
16,CCOc1ccccc1-c1nc(CN2CCCC2c2nccs2)c(C)o1 (stereo unspecified),5.15% (inactive)
17,COCc1ccc(CN2CCCC(CO)(Cc3ccccc3C)C2)o1 (stereo unspecified),-0.94% (inactive)
18,CCOC(=O)c1cnc(Cc2ccccc2)[nH]c1=O,1.25% (inactive)
19,N#Cc1nc(COc2ccccc2Cl)oc1N1CCCC1,40.5% (inactive)
20,Cc1c(C(=O)O)oc2ccc3c(c12)C(O)CC(C)(C)O3 (stereo unspecified),1.72% (inactive)
21,CN(CC(=O)Nc1ccccc1Cl)C(=O)c1cc(C2CC2)nn1-c1ccccc1,1.34% (inactive)
22,O=C(O)c1cc(C2CC2)nn1-c1ccccc1,-0.32% (inactive)
23,CCc1ccccc1NC(=O)CNC(=O)c1cc(C2CC2)nn1-c1ccccc1,-0.83% (inactive)
24,CCc1ccccc1NC(=O)CN(C)C(=O)c1cc(C2CC2)nn1-c1ccccc1,0.49% (inactive)
